Measured values published in PubChem BioAssay (NCI).
Compounds without any hit were thinned out: in the full panel of roughly 83,000, 20% have a hit.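 The endpoint reported here, percent growth, reads 100 for growth as untreated, 0 for no net growth and -100 for all cells dead.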 Unmarked numbers belong to inactive results. Calls of active or inactive are those of the source. Rule for the calls: active = growth percent below 10; inactive = the rest.

Key:
Test in all cases: NCI-60 one-dose screen, 48 h (100 = growth as untreated, 0 = no growth, -100 = all killed)
Details in all cases: 10 µM unless noted
[1] = test system: T-47D breast
[2] = test system: BT-549 breast
[3] = test system: MDA-MB-435 melanoma
[4] = test system: SW-620 colon
[5] = test system: MCF7 breast
[6] = test system: HCT-116 colon
[7] = test system: HCC-2998 colon
[8] = test system: KM12 colon

CC(C)CCC[C@@H](C)C1CCC2C3CCC4=C/C(=N/OCCN(C)C)CC[C@]4(C)C3CC[C@@]21C (stereo not given in full)
growth [1]: 87.4%
growth [2]: 90.5%
growth [3]: 102%
growth [4]: 91.1%
growth [5]: 91.9%
growth [6]: 83.9%
growth [7]: 80.8%
growth [8]: 87.4%

COCCCOc1cc(C[C@@H](C[C@H](N)[C@@H](O)C[C@H](C(=O)NCC(C)(C)C(N)=O)C(C)C)C(C)C)ccc1OC
growth [1]: 107%
growth [2]: 110%
growth [3]: 98.9%
growth [4]: 105%
growth [5]: 95.1%
growth [6]: 101%
growth [7]: 102%
growth [8]: 109%

COc1ccc(C2CC(c3ccc4c(c3)OCO4)=Nc3c(N)ncnc3N2)cc1 (stereo not given)
growth [1]: 84.9%
growth [2]: 118%
growth [3]: 105%
growth [4]: 95.9%
growth [5]: 90.6%
growth [6]: 98.5%
growth [7]: 92.4%
growth [8]: 100%

Cc1cc(C)c(-c2c(O)c(Br)c(-c3c(C)cc(C)c(Br)c3C)c(O)c2Br)c(C)c1Br
growth [1]: -19.4% (active)
growth [2]: 22.2%
growth [3]: 13.1%
growth [4]: 3.38% (active)
growth [5]: 6.48% (active)
growth [6]: 9.25% (active)
growth [7]: 37.3%
growth [8]: 12.2%

C=C1C(=O)O[C@H]2[C@H]1CC/C(Cn1cc(-c3cc(C(F)(F)F)cc(C(F)(F)F)c3)nn1)=C\CC[C@@]1(C)O[C@@H]21
growth [1]: -60.6% (active)
growth [2]: -78% (active)
growth [3]: -81.7% (active)
growth [4]: -35.8% (active)
growth [5]: -67.6% (active)
growth [6]: -87.2% (active)
growth [7]: -87.4% (active)
growth [8]: -77.1% (active)

O=C(NCc1ccccc1O)c1cccc2ccccc12
growth [1]: 59.7%
growth [2]: 68.8%
growth [3]: 76.9%
growth [4]: 87.6%
growth [5]: 83.9%
growth [6]: 69.1%
growth [7]: 89.9%
growth [8]: 85%

COc1ccc2c(c1)c(-c1nonc1-c1cn(C)c3ccc(OC)cc13)cn2C
growth [1]: 38.6%
growth [2]: 45.7%
growth [3]: -25.4% (active)
growth [4]: 16.3%
growth [5]: 20.7%
growth [6]: 19.2%
growth [7]: 65.7%
growth [8]: 25.8%

COc1cccc(Nc2ccnc3[nH]c4ccc([N+](=O)[O-])cc4c23)c1
growth [1]: 41.8%
growth [2]: 80.3%
growth [3]: -24.4% (active)
growth [4]: 56.5%
growth [5]: 19.7%
growth [6]: 24.5%
growth [7]: 84.8%
growth [8]: 27.2%

CCOC(=O)C1=C(c2ccccc2)N=c2s/c(=C/c3ccc(Br)cc3)c(=O)n2C1c1ccc(O)cc1 (stereo not given)
growth [1]: 69.7%
growth [2]: 95.3%
growth [3]: 96%
growth [4]: 94.6%
growth [5]: 77.1%
growth [6]: 82.3%
growth [7]: 105%
growth [8]: 84.4%

O=C(CCCCl)NNc1nccc(Nc2ccc(S(=O)(=O)Nc3ccncc3)cc2)n1
growth [1]: 94.1%
growth [2]: 120%
growth [3]: 107%
growth [4]: 113%
growth [5]: 93.4%
growth [6]: 97.1%
growth [7]: 103%
growth [8]: 101%

O=C1N[C@@H]2[C@@H](O)[C@@H](O)[C@H](O)C[C@H]2c2cc3c(c(O)c21)OCCO3
growth [1]: -15.8% (active)
growth [2]: -17.5% (active)
growth [3]: 1.45% (active)
growth [4]: 4.85% (active)
growth [5]: -13.3% (active)
growth [6]: -3.3% (active)
growth [7]: -46.2% (active)
growth [8]: -2.6% (active)

CC[C@@H](c1ccc2cc(OC)ccc2c1)C(C)(C)C(=O)F
growth [1]: 118%
growth [2]: 19.9%
growth [3]: 102%
growth [4]: 94.6%
growth [5]: 108%
growth [6]: 85.6%
growth [7]: 55.1%
growth [8]: 107%

COc1ccc(OC)c(Nc2nnc(-c3ccc(Cl)cc3)o2)c1
growth [1]: 59.9%
growth [2]: 81.9%
growth [3]: 84.6%
growth [4]: 86.2%
growth [5]: 91.6%
growth [6]: 31.1%
growth [7]: 104%
growth [8]: 66.4%

CCCCCCCCCCCCCCCCOC(=O)c1c(C)[nH]c(/C=C2\N=C(c3ccc[nH]3)C=C2OC)c1C
growth [1]: 31.2%
growth [2]: 55.1%
growth [3]: 15.7%
growth [4]: 10.9%
growth [5]: 8.67% (active)
growth [6]: -0.291% (active)
growth [7]: 24.3%
growth [8]: 22.7%

CCOC(=O)CSc1nc2sc3c(c2c(=O)n1-c1ccc([N+](=O)[O-])cc1)CCCCC3
growth [1]: 76.7%
growth [2]: 97.2%
growth [3]: 77.3%
growth [4]: 81.3%
growth [5]: 76.2%
growth [6]: 51.3%
growth [7]: 82%
growth [8]: 89.7%

CC(C)C[C@@H](C(=O)N[C@H](C(=O)OC1CCCC1)c1ccccc1)[C@H](O)C(=O)NO
growth [1]: 36.7%
growth [2]: 69.7%
growth [3]: 49.4%
growth [4]: 49.8%
growth [5]: 43.3%
growth [6]: 56.7%
growth [7]: 94.4%
growth [8]: 65.7%

CC(=O)c1cc(-c2ccccc2N)n(-c2ccc3c(c2)OCO3)c1C
growth [1]: 71%
growth [2]: 1.13% (active)
growth [3]: -43.6% (active)
growth [4]: 29.2%
growth [5]: 14.8%
growth [6]: 6.22% (active)
growth [7]: 15.8%
growth [8]: 5.16% (active)

COc1ccc(Nc2ncc(C(N)=O)c(NCCCNC(=O)C3CCC3)n2)cc1
growth [1]: 102%
growth [2]: 24.5%
growth [3]: 84%
growth [4]: 50.9%
growth [5]: 64%
growth [6]: 54%
growth [7]: 98.5%
growth [8]: 29.3%

Brc1ccc(-c2cnc3nonc3n2)cc1
growth [1]: 69.7%
growth [2]: 115%
growth [3]: 3.37% (active)
growth [4]: 77.6%
growth [5]: 28.2%
growth [6]: 60%
growth [7]: 91.3%
growth [8]: 78.2%

Cn1cc(-c2nc(-c3c[nH]c4ccncc34)cs2)c2cc(Br)ccc21
growth [1]: -54.1% (active)
growth [2]: 84.2%
growth [3]: -81.4% (active)
growth [4]: -71.8% (active)
growth [5]: -72.4% (active)
growth [6]: -89.7% (active)
growth [7]: -68.9% (active)
growth [8]: -83.8% (active)

O=C1CCCc2nc3sc4c(=O)n(-c5ccccc5Cl)nnc4c3cc21
growth [1]: 83.8%
growth [2]: 102%
growth [3]: 102%
growth [4]: 102%
growth [5]: 90.4%
growth [6]: 96%
growth [7]: 118%
growth [8]: 107%

C=C1C(=O)O[C@H]2[C@H]1CC/C(COC(=O)c1cc3cc(F)ccc3[nH]1)=C\CC[C@@]1(C)O[C@@H]21
growth [1]: -51.8% (active)
growth [2]: -82.9% (active)
growth [3]: -82% (active)
growth [4]: -69.2% (active)
growth [5]: -61.7% (active)
growth [6]: -87.2% (active)
growth [7]: -83.4% (active)
growth [8]: -48% (active)

C=C1C(=O)O[C@H]2[C@H]1CC/C(COC(=O)/C=C\C(=O)NCc1ccc(Cn3c(=O)sn(-c4ccccc4)c3=O)cc1)=C\CC[C@@]1(C)O[C@@H]21
growth [1]: 67.9%
growth [2]: 93.5%
growth [3]: 67.7%
growth [4]: 19.9%
growth [5]: 53.7%
growth [6]: 33.6%
growth [7]: 105%
growth [8]: 106%

COc1cc2c(c(OC)c1OC)C(=O)N[C@@H]1[C@@H](O)[C@@H](O)[C@H](O)C[C@@H]21
growth [1]: 100%
growth [2]: 110%
growth [3]: 110%
growth [4]: 109%
growth [5]: 96.1%
growth [6]: 98.9%
growth [7]: 101%
growth [8]: 108%

N#Cc1c(-c2ccccc2)c(C#N)c2c(C#N)c(N)nn2c1N
growth [1]: 19.6%
growth [2]: 47.4%
growth [3]: -39.6% (active)
growth [4]: 25.4%
growth [5]: 15.9%
growth [6]: 24.2%
growth [7]: 61.4%
growth [8]: 24.4%

O=C(CCCCCCCCC(=O)N/N=C\c1cc(Cl)ccc1O)N/N=C\c1cc(Cl)ccc1O
growth [1]: 28.2%
growth [2]: 38.5%
growth [3]: 38.1%
growth [4]: 46.5%
growth [5]: 20%
growth [6]: 22.7%
growth [7]: 39%
growth [8]: 24.2%

Cc1cc2nc(-c3c(-c4ccc(F)cc4)nc4sccn34)[nH]c2cc1C
growth [1]: 85.7%
growth [2]: 109%
growth [3]: 103%
growth [4]: 108%
growth [5]: 91.6%
growth [6]: 103%
growth [7]: 106%
growth [8]: 96.7%

CCCCCCCCn1ccc2cc(NC(=O)Cn3cc(CN4CCC(C)CC4)nn3)ccc21
growth [1]: 6.9% (active)
growth [2]: 78.1%
growth [3]: -75.6% (active)
growth [4]: -72.1% (active)
growth [5]: 4.43% (active)
growth [6]: -18.6% (active)
growth [7]: -78.8% (active)
growth [8]: 4.72% (active)

COc1ccc(Cc2cnc(NC(=O)c3sc4ccccc4c3Cl)s2)cc1
growth [1]: 34.5%
growth [2]: 34.7%
growth [3]: -39.1% (active)
growth [4]: 25%
growth [5]: 17.5%
growth [6]: 15.1%
growth [7]: 25.6%
growth [8]: 16.7%

COc1ccc(-c2ccc(-c3ccc(C(=N)N)cn3)s2)cc1
growth [1]: 74.3%
growth [2]: 88.1%
growth [3]: 97%
growth [4]: 8.29% (active)
growth [5]: 44.1%
growth [6]: -20.8% (active)
growth [7]: 81.3%
growth [8]: 61.6%
